# Measured values from PubChem BioAssay.
# Values without a mark were called inactive. For some assays here: Results with a measured potency or affinity are listed apart. Active and inactive are the calls of the source. Unless noted, the rule behind the calls is not given here.
# What was measured:
# [1] = antimalarial activity against Dd2 strain (AID 2302;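 active = growth inhibition above 50% at the single 2 µM test dose, taken to imply half-maximal potency below 2 µM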;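 note: 0% = DMSO untreated growth and 100% = chloroquine plus artemisinin killed control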); conditions: P. falciparum Dd2 in RBCs, LDH growth readout, 72 h; at 2 µM; stronger effect = higher value
# [2] = human hepatoma cell viability loss – ATP luminescence, cytotoxicity control for P. falciparum antimalarial project, primary screen (AID 2303;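 active = inhibition above 50%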;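 note: 0% = DMSO wells and 100% = digitonin-killed cells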); conditions: HepG2 viability, 24-48 h, at 10 µM, stronger effect = higher value
# [3] = biological target: L-lactate dehydrogenase (Plasmodium falciparum (isolate CDC / Honduras)) (UniProt Q27743); assay: PfLDH activity inhibition – cell lysate, 3D7 strain, counter-screen for P. falciparum growth inhibition project (AID 2304);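 note: 0% = vehicle and 100% = reference inhibitor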; conditions: P. falciparum 3D7 crude extract, LDH APAD/NBT absorbance; at 2 µM; stronger effect = higher value
# [4] = inhibition of 3D7 malaria parasite growth – strain 3D7 (AID 2306);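 note: 0% = DMSO wells and 100% = chloroquine plus artemisinin control wells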; conditions: P. falciparum 3D7 erythrocytic growth, LDH absorbance, 72 h; at 2 µM; stronger effect = higher value
# [5] = biological target: Calcium-dependent protein kinase 1 (Plasmodium falciparum (isolate 3D7)) (UniProt P62344); assay: PfCDPK1 kinase inhibitors, biochemical, TCAMS library (AID 1159585; cut-off not given, nearly all actives have IC50 up to about 0.98 µM;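 note: inhibitors leave more ATP so luminescence rises with inhibition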); conditions: recombinant PfCDPK1, Kinase-Glo ATP depletion luminescence
# [6] = biological target: Plasmodium falciparum protein kinase 6 (PK6, PF3D7_1337100) (UniProt Q8IDW1); assay: PfPK6 kinase inhibitors, biochemical, TCAMS library (AID 1159586); conditions: recombinant PfPK6, Kinase-Glo ATP depletion luminescence
# [7] = biological target: Protein kinase 7 (PK7), Plasmodium falciparum 3D7 (PF3D7_0213400) (UniProt Q7YTF7); assay: inhibition of Plasmodium PK7 catalytic activity – biochemical, TCAMS antimalarial set, Kinase-Glo luminescence (AID 1159587); conditions: recombinant PfPK7, Kinase-Glo ATP depletion luminescence
# [8] = biological target: Calcium-dependent protein kinase 4 (Plasmodium falciparum (isolate 3D7)) (UniProt Q8IBS5); assay: PfCDPK4 kinase inhibitors, biochemical, TCAMS library (AID 1159588; cut-off not given, nearly all actives have IC50 up to about 0.91 µM); conditions: recombinant PfCDPK4, Kinase-Glo ATP depletion luminescence
# Sequence of Calcium-dependent protein kinase 4 (Plasmodium falciparum (isolate 3D7)) (Q8IBS5 whole entry, looked up): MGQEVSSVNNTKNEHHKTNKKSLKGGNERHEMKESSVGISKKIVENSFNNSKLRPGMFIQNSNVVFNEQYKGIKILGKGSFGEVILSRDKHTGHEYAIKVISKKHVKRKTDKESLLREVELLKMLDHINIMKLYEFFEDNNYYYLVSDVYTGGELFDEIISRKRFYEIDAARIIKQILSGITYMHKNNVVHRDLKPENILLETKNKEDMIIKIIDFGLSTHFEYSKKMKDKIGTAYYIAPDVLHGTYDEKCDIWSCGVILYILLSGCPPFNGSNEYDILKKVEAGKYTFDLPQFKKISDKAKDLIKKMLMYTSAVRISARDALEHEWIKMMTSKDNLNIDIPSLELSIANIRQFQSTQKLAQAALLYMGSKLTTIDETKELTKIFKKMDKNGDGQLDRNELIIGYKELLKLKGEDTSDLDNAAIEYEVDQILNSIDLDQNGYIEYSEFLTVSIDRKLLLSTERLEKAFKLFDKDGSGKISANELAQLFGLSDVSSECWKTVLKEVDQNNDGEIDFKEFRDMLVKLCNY
# Sequence of Plasmodium falciparum protein kinase 6 (PK6, PF3D7_1337100) (Q8IDW1 1-305): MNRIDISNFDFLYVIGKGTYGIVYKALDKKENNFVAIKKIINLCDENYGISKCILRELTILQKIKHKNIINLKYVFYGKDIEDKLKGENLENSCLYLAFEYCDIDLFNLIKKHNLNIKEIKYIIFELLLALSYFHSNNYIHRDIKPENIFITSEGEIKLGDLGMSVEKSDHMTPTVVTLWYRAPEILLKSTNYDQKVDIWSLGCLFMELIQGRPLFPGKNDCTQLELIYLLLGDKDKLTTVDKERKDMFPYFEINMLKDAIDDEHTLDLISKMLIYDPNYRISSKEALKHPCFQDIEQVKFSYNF
# Sequence of L-lactate dehydrogenase (Plasmodium falciparum (isolate CDC / Honduras)) (Q27743 whole entry, looked up): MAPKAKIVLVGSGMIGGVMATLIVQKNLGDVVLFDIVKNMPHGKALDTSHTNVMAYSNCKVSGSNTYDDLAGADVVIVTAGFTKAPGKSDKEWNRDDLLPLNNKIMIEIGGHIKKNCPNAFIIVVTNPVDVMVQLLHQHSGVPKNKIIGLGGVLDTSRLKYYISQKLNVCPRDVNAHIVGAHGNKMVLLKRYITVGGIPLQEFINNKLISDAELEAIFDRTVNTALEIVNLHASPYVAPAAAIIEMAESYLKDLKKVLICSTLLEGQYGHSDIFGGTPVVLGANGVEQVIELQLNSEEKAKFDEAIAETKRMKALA
# Sequence of Protein kinase 7 (PK7), Plasmodium falciparum 3D7 (PF3D7_0213400) (Q7YTF7 1-343): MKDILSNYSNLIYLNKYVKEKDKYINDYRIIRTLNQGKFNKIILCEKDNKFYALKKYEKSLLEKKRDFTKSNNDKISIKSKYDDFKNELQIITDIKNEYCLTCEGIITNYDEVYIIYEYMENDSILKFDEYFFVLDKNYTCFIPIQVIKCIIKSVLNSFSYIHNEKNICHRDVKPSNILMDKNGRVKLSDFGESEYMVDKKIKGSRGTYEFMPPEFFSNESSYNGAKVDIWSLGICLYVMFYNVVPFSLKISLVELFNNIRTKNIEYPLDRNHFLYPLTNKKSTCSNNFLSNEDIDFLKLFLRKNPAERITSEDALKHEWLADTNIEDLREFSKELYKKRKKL
# Sequence of Calcium-dependent protein kinase 1 (Plasmodium falciparum (isolate 3D7)) (P62344 whole entry, looked up): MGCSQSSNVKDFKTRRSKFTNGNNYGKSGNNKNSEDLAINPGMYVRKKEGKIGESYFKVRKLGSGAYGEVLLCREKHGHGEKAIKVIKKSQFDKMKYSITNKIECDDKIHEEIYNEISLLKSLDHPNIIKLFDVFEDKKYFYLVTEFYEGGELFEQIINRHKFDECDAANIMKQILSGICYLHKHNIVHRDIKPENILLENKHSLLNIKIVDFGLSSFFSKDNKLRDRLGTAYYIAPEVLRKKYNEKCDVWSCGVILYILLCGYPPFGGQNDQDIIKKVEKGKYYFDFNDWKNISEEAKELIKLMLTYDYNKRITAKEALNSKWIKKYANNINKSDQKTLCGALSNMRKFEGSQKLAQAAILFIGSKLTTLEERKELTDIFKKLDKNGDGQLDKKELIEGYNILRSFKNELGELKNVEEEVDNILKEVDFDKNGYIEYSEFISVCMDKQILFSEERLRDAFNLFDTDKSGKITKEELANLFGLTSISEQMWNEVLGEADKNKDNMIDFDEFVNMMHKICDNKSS
Compound,growth inhibition [1],inhibition [2],inhibition [3] [%],growth inhibition [4],outcome [5],outcome [6],outcome [7],outcome [8]
COc1ccccc1C1CN(Cc2coc3ccccc3c2=O)Cc2ccccc2O1 (stereo unspecified),61% (active),4%,2,87% (active),inactive,inactive,inactive,inactive
Fc1ccc2c(NN=Cc3ccc(Cl)cc3)ccnc2c1,99% (active),7%,-1,101% (active),inactive,inactive,inactive,inactive
c1cc(CNCC2CCCO2)cc(-c2csc(-c3nc4ccccc4[nH]3)c2)c1 (stereo unspecified),6%,5%,2,91% (active),inactive,inactive,inactive,inactive
Oc1ccc2nc(Nc3ccccc3)nc(NCCc3ccccc3)c2c1,100% (active),20%,-6,100% (active),inactive,inactive,inactive,inactive
Nc1nccc2ccc(-c3ccc4ncccc4c3)cc12,100% (active),97% (active),-7,100% (active),inactive,inactive,inactive,inactive
CCCOc1ccc(N2C(N)=NC(N)=NC2(C)C)cc1,2%,1%,-6,97% (active),inactive,inactive,inactive,inactive
O=C(/C=C/c1ccc(Cl)c(Cl)c1)NCCCCCN1CCC(NC(=S)Nc2cccc(Cl)c2)CC1,43%,24%,4,99% (active),inactive,inactive,inactive,inactive
CN(C)CCOc1ccc(-c2cc(-c3ccc(Cl)c(O)c3)c(-c3ccncc3)o2)cc1,99% (active),39%,2,102% (active),inactive,inactive,inactive,inactive
COc1ccccc1CN1CCC(NC(=O)c2ccc(-c3cccc(Cl)c3)s2)CC1,9%,49%,-1,84% (active),inactive,inactive,inactive,inactive
CC(C)C1=CC(=NOS(=O)(=O)c2ccccc2)C=C(C(C)C)C1=O,74% (active),23%,-3,92% (active),inactive,inactive,inactive,inactive
Cc1nc2nc(N)nc(N)c2c(C)c1Cc1ccc(C(F)(F)F)cc1,22%,57% (active),-2,96% (active),inactive,inactive,inactive,inactive
CN1CCC(N2CCN(Cc3ccc(-c4ccc(-c5nc6ccccc6[nH]5)s4)cc3)CC2)CC1,100% (active),62% (active),-3,101% (active),inactive,inactive,inactive,inactive
Cc1cccc(-c2cccc3c(NC(=O)N4CCc5cc6nccc(N7CCN8CCC[C@H]8C7)c6cc54)cccc23)n1,68% (active),14%,-6,94% (active),inactive,inactive,inactive,inactive
COc1cccc2cc(C(=O)N[C@@H](CC(C)C)C(=O)Nc3cc(F)ccc3Br)oc12,45%,7%,-1,87% (active),inactive,inactive,inactive,inactive
Cc1cc(NC(=O)NCCN2CCC(NC(=O)c3ccc(F)cc3)CC2)c2ccccc2n1,76% (active),-6%,-2,99% (active),inactive,inactive,inactive,inactive
Fc1ccc2nc(-c3cccc(-c4cccc(CNCC5CCCO5)c4)c3)[nH]c2c1 (stereo unspecified),94% (active),40%,3,99% (active),inactive,inactive,inactive,inactive
CCc1c[nH]c2c(N3CCCCC3=O)cc(C(=O)N[C@@H](Cc3ccccc3)[C@H](O)CNCc3cccc(OC)c3)cc12,99% (active),8%,-1,101% (active),inactive,inactive,inactive,inactive
COc1cc2nc(Nc3ccc(N4CCOCC4)cc3)nc(N)c2cc1OC,10%,8%,-3,95% (active),inactive,inactive,inactive,inactive
COc1ccc2nccc(NN=Cc3cccnc3)c2c1,84% (active),-1%,-6,100% (active),inactive,inactive,inactive,inactive

Compound,growth inhibition [1],inhibition [2],inhibition [3] [%],growth inhibition [4],outcome [5],outcome [6],outcome [7],outcome [8]
Cc1cccc2[nH]c(-c3ccc(-c4ccc(CN5CCN(CCC#N)CC5)cc4)cc3)nc12,27%,48%,0,91% (active),inactive,inactive,inactive,inactive
CCOC(=O)c1ccc(NC(=O)Nc2cccc(-c3ccc(-c4nc5ccc(C(F)(F)F)cc5[nH]4)cc3)c2)cc1,99% (active),62% (active),-4,101% (active),inactive,inactive,inactive,inactive
Cc1ccc2nc(-c3cc(-c4ccc(OCc5ccccc5)cc4)cnc3N)[nH]c2c1,87% (active),33%,1,91% (active),inactive,inactive,inactive,inactive
CC(=O)N/N=C/[C@H](CCc1ccccc1)NC(=O)[C@H](CC(C)C)NC(=O)c1ccc(F)cc1,86% (active),2%,-4,95% (active),inactive,inactive,inactive,inactive
COc1ccc2ccc(F)c(CCN3CCC(NCc4cc5c(cn4)OCCO5)CC3)c2n1,36%,15%,3,96% (active),inactive,inactive,inactive,inactive
O=C(NCCCCN1CCC(c2ccc3c(c2OCc2ccncc2)CCCC3)CC1)c1ccc(NC(=O)c2ccc(Cl)cc2)cc1,99% (active),62% (active),-4,100% (active),inactive,inactive,inactive,inactive
c1ccc2c(C3CCN(CCCCOc4ccc5c(c4)CCN(C4CCC4)CC5)CC3)c[nH]c2c1,100% (active),80% (active),-3,102% (active),inactive,inactive,inactive,inactive
COc1cc(NCCCCNc2ccc(Cl)c(Cl)c2)nc2ccccc12,68% (active),22%,2,100% (active),inactive,inactive,inactive,inactive
Cc1cc(=O)c(-c2ccc(OCCSc3ccc(C(F)(F)F)cn3)cc2)c(C)[nH]1,96% (active),2%,7,97% (active),inactive,inactive,inactive,inactive
Cc1ccc(C2(CN3CCC(NC(=O)c4ccn[nH]4)CC3)CCCCC2)cc1,96% (active),-6%,-3,97% (active),inactive,inactive,inactive,inactive
COc1ccc(NC(=O)[C@H](CC(C)C)Nc2cc(C)nc(NCCc3ccccc3OC)n2)cc1,68% (active),9%,-3,99% (active),inactive,inactive,inactive,inactive
Cc1cnc(NCCc2ccc(F)cc2)nc1N[C@@H](CC(C)C)C(=O)Nc1ccccc1,29%,19%,-1,87% (active),inactive,inactive,inactive,inactive
Cc1ccc(CCC(C)NCC(O)c2cccc(Cl)c2)cc1 (stereo unspecified),97% (active),2%,-4,97% (active),inactive,inactive,inactive,inactive
Cc1ccc(O)cc1Nc1c(C(N)=O)cnc2ccc(-c3cncs3)cc12,99% (active),21%,3,100% (active),inactive,inactive,inactive,inactive
O=C(/C=C/c1ccc(Cl)c(Cl)c1)NCCCCCCN1CCN(C(=O)Nc2cccc(Cl)c2)CC1,2%,33%,-3,85% (active),inactive,inactive,inactive,inactive
Cc1cc(N[C@@H](Cc2ccccc2)C(=O)NCc2cccc(F)c2)nc(NCC2CCCCC2)n1,42%,43%,-2,101% (active),inactive,inactive,inactive,inactive
CC(O)C1CCCCN1C(=O)c1cccc(-c2cccc(-c3nc4ccc(C(F)(F)F)cc4[nH]3)c2)c1 (stereo unspecified),100% (active),32%,-5,100% (active),inactive,inactive,inactive,inactive
Oc1cccc(CNCCCN(Cc2ccccc2)c2ccccc2)c1,97% (active),7%,-6,99% (active),inactive,inactive,inactive,inactive
